# High-throughput results from PubChem BioAssay.
# Compounds with a hit are over-represented: about 13% of the library has one in this group of screens.
# KDM4E inh: qHTS Assay for Inhibitors of Human Jumonji Domain Containing 2E (JMJD2E); Lysine-specific demethylase 4E (Homo sapiens), B2RXH2; JMJD2E catalytic domain, FDH-coupled NADH fluorescence (FDH is formaldehyde dehydrogenase); Potency, µM (highest dose often 57.1 µM), inactives show at the top dose activity change, negative = inhibition, usual class: inhibitors; 230,000 compounds, 1.6% hits; AID 2147, 2009; active = well fitted inhibition curve with a large enough effect, not every such curve was filed as active; inconclusive = small, poorly fitted or top-dose-only effect, or another doubt; inactive = no such curve, though single readings can be large or run the other way;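 also: potency is read from the fitted curve at half-maximal effect; 0% = wells with enzyme and -100% = buffer wells without enzyme; nearly all actives have a fitted effect of over 50% in size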
# Target sequence (B2RXH2 1-337 limits assumed): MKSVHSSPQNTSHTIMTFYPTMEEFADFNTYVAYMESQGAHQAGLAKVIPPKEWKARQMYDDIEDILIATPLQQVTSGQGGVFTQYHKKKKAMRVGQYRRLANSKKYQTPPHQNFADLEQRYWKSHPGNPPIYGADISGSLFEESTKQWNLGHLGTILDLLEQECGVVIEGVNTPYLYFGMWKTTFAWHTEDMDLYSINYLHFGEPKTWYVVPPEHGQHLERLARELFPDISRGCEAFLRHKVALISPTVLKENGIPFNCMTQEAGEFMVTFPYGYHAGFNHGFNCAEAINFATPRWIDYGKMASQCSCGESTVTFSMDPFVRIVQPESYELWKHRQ
# LMNA splice mod: qHTS Assay for Modulators of Lamin A Splicing; HeLa LMNA splicing GFP/RFP minigene ratio, 48 h; Potency, µM (highest dose often 46.1 µM), for inactives: at the highest dose ratio change, negative = inhibition, actives largely listed as inhibitors; 200,000 compounds, 0.01% hits; AID 1487, 2009; active = well fitted inhibition curve with a large enough effect in the signal ratio, with a control signal flat, not every such curve was filed as active; inconclusive = small, poorly fitted or top-dose-only effect, or effect the other way, or a change in a side signal; the % refers to the signal ratio; also: potency is read from the fitted curve at half-maximal effect; % is scaled to controls: 0 for no effect and ±100 for the full control effect
#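 S3 HeLa cells stably expressing lamin A-EGFP splicing minigene plus DsRed2, 600 cells/well, 48 h compound exposure at 37C. Laser-scanning cytometry; analysed as GFP (500-530 nm)/RFP (575-640 nm) total intensity ratio; 0.5% DMSO vehicle.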
# miR-21 act: qHTS Assay for Modulators of miRNAs and/orActivators of miR-21 | HeLa miR-21 FLuc reporter, luciferase, 48 h | Potency, µM (doses to about 38.3 µM), for the others: at the highest dose activity change, positive = activation, usual class: activators | 340,000 tested, under 10 active | AID 2288, 2010;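 also: % of control where 0% means no effect; miR-21 action dims this reporter so a rising signal means less miR-21 action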
#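 HeLa cells endogenously expressing miR-21, stably carrying CMV-driven firefly luciferase with a downstream miR-21 binding site, 2000 cells/well. Titrations up to approximately 40 uM, 48 hours; luciferase luminescence read.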
# G9a inh: qHTS Assay for Inhibitors of Histone Lysine Methyltransferase G9a | G9a H3K9 monomethylation, AlphaScreen, 2 h | Potency, µM (top dose mostly 102 µM), inactives show top-dose activity, negative = inhibition, hits mostly inhibitors | 350,000 compounds, 8.8% hits | AID 504332, 2011; also: potency is read from the fitted curve at half-maximal effect; % is scaled to controls: 0 for no effect and ±100 for the full control effect; nearly all actives have a fitted effect of over 75% in size
#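 G9a (20 nM) was preincubated 15 min with compound, then reacted 2 h at room temperature with 500 nM biotin-H3K9 peptide and 20 µM SAM. Monomethyl-H3K9 detected by AlphaScreen using anti-H3K9me1 antibody.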
# Sfp PPTase inh: qHTS Assay for Inhibitors of Bacillus subtilis Sfp phosphopantetheinyl transferase (PPTase) | Biochemical Sfp PPTase activity, qHTS | Potency, µM, for the others: largest response in the series, negative = inhibition, most hits filed as inhibitors | 310,000 compounds, 3.5% hits | AID 1490, 2009;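 also: the enzyme is Sfp with the accession as filed and its product quenches rhodamine fluorescence; potency is read from the fitted curve at half-maximal effect; 0% = enzyme reaction without inhibitor and -100% = no enzyme wells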
#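 Step 1, compound plus 15 nM Sfp-PPTase, 15 min, room temperature. Step 2, add rhodamine-CoA (5 uM) and BHQ-2-YbbR (12.5 uM). Step 3, read 525/598 nm fluorescence at 0 and 30 min.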
# ALDH1A1 block: qHTS Assay for Inhibitors of Aldehyde Dehydrogenase 1 (ALDH1A1); 220,000 compounds, 7.3% hits; AID 1030, 2008; Potency, µM (series often up to 75.3 µM), without a hit: at the top dose activity, negative = inhibition, usual class: inhibitors; Purified ALDH1A1, NADH fluorescence, propionaldehyde substrate; Aldehyde dehydrogenase 1A1 (Homo sapiens), P00352; active = well fitted inhibition curve with a large enough effect, not every such curve was filed as active; inconclusive = small, poorly fitted or top-dose-only effect, or another doubt; inactive = no such curve, though single readings can be large or run the other way;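 also: potency is read from the fitted curve at half-maximal effect; plate controls were no enzyme wells and a reference inhibitor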
# Target sequence (P00352 whole entry, looked up): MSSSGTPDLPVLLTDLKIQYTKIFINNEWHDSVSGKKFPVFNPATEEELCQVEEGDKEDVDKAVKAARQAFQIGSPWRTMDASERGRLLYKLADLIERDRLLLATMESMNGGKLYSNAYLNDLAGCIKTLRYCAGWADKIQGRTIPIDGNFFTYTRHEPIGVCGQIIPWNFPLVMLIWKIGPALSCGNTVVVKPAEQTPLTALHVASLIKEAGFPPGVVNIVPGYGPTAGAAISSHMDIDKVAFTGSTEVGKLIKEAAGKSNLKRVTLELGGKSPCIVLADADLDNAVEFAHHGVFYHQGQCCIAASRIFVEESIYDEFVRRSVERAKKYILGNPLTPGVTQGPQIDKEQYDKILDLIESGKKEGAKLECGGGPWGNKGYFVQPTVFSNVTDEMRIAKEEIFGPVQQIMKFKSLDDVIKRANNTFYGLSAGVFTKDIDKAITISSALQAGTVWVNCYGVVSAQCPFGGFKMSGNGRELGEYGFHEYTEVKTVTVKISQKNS
# Numbers without * were called inactive; ? = inconclusive; nt = no result given; ! = repeats disagree; [ ] = remark or other dose. Unless noted, calls follow the shape of the dose curve; as a rule, active = well fitted curve in the direction sought with a large enough effect; inconclusive = small, poorly fitted or top-dose-only effect, or another doubt; inactive = no such curve, though single readings can be large; an effect the other way counts as inactive or inconclusive.
SMILES,KDM4E inh,LMNA splice mod,miR-21 act,G9a inh,Sfp PPTase inh,ALDH1A1 block
O=C(O)COc1ccc(/C=C/c2nc(-c3ccccc3O)n[nH]2)cc1,nt,nt,-0.2%,12.6µM*,4.3%,nt
Cc1onc(-c2ccccc2Cl)c1C(=O)N1CCN(c2nc3ccccc3s2)CC1,-0.3%,?,6.7%,2.8%[2.33 µM],-2.9%,14.1µM*
CCOc1ccc(N2C(=O)CC(Sc3nc(C)cc(C)c3C#N)C2=O)cc1 (stereo not drawn),6.3%,?,-9.0%,?,3.2%,14.1µM*
N#C/C(=C\c1ccco1)Sc1nc2ccccc2s1,-20.7%,?,-29.4%,?,?,12.6µM*
Cc1ccc2c(C)c(C(=O)N3CCN(Cc4ccc5c(c4)OCO5)CC3)oc2c1C,nt,nt,-38.4%,50.1µM*,79.4µM*,nt
Cc1ccn2c(=O)nc(SCC(=O)NCCc3ccccc3)nc2c1,nt,nt,nt,-3.7%,nt,nt
Cc1onc(-c2ccccc2)c1C(=O)Nc1ccc(Br)cc1Cl,nt,nt,0.3%,nt,4.7%,nt
CCCCSc1nc(NCc2ccco2)c2c3c(sc2n1)COC(C)(C)C3,?,9.9%,-37.1%,50.1µM*,?,?
CCC(C(=O)Nc1ccc(C(=O)OC)cc1)n1nc(-c2ccc(C)cc2)c2c(c1=O)CCCC2 (stereo not drawn),nt,nt,-5.2%,2.1%[59 µM],nt,nt
CCOC(=O)CN1CCC(c2cc(-c3ccc(Cl)cc3)n[nH]2)CC1,nt,nt,-0.1%,7.7%,-4.3%,nt
CCOC(=O)c1ccc(S(=O)(=O)NNS(=O)(=O)c2ccc(C)cc2)cc1,nt,nt,-1.1%,7.1%[2.33 µM],0.4%,nt
Cc1ccccc1Nc1c(-c2ccccn2)nc2ccccn12,?,?,?,39.8µM*,-38.9%,?
CCOC(=O)c1cc(CC)sc1/N=C/C1=C(O)CC(C)(C)CC1=O,0.7%,?,0.8%,24.3%[59 µM],-3.3%,11.2µM*
Cc1ccc(C)c(NS(=O)(=O)c2ccc3c(c2)Cc2cc(S(=O)(=O)Nc4cc(C)ccc4C)ccc2-3)c1,1.8%,-3.5%,-13.4%,6.5%[59 µM],8.3%,6.0%
COc1ccc(CCNC(=O)c2cc(-c3ccccc3)c(N3CCOCC3)s2)c(OC)c1OC,nt,nt,12.5%,?,17.5%,nt
Oc1ccccc1/C=N/N1CCN(c2ccccn2)CC1,-0.9%,nt,-51.6%,-5.2%,10.9%,nt
O=C(Nc1ccc(-c2cn3ccccc3n2)cc1)c1cccs1,nt,nt,-50.0%,?,?,?
CC/C(=C/c1sc2ccccc2[n+]1CC)SC,-3.2%,0.4%,-8.6%,-19.1%[59 µM],-2.5%,-14.3%
CCOC(=O)c1c(/N=C/C2C(=O)CCCC2=O)sc(C)c1C,-9.7%,-15.8%,-3.8%,-11.1%,-12.2%,?
O=C1/C(=C\c2cccc(O)c2O)SC(=S)N1Cc1ccccc1,nt,nt,4.4%,4.47µM*,39.8µM*,nt
COc1cccc(N2CCN(C(=O)c3cc4c(s3)CCCCC4)CC2)c1,nt,nt,nt,11.1%[2.33 µM],nt,nt
CCOc1cc2c(cc1/C=C/c1noc(C)c1[N+](=O)[O-])OC(C)C2 (stereo not drawn),nt,nt,2.4%,44.7µM*,12.1%,nt
COc1ccc(N2C(=O)CSC23C(=O)N2c4c(cccc43)C(C)=CC2(C)C)cc1 (stereo not drawn),-4.7%,15.3%,0.9%,-11.9%[59 µM],-5.2%,-14.9%
Cc1ccc(C(=O)O)cc1N1C(=O)c2cccc3c([N+](=O)[O-])ccc(c23)C1=O,nt,nt,?,25.1µM*,-18.8%,nt
O=C(CSc1nnnn1-c1ccccc1)Nc1ccccc1,nt,nt,-2.4%,60.4%,7.1%,nt
SMILES,KDM4E inh,LMNA splice mod,miR-21 act,G9a inh,Sfp PPTase inh,ALDH1A1 block
CC(C)c1ccc(NC(=O)CCNS(=O)(=O)c2ccc3c(c2)oc(=O)n3C)cc1,nt,nt,-1.5%,4.8%[59 µM],nt,nt
Clc1ccc(-c2nnc(-c3ccco3)nc2N2CCCCC2)cc1,-17.0%,?,-7.3%,10µM*,?,2.24µM*
COc1cccc(/C=C/C(=O)c2c(O)cc(C)oc2=O)c1O,-25.1%,-8.0%,-48.9%,?,4.6%,6.3%
CCOc1ccccc1C(=O)OCC(=O)Nc1ccc(N2CCCCC2)cc1,-9.2%,-6.2%,-16.1%,?,-25.4%,?
CC(=O)CSc1ncnc2sc3c(c12)CCC(C)C3 (stereo not drawn),-15.6%,?,-48.8%,39.8µM*,-21.0%,?
CCc1nc(C)cn1S(=O)(=O)c1cc(C)c(OC)c(C)c1C,2.7%,?,14.2%,10.8%,4.6%,25.1µM*
Cc1nn(-c2ccccc2)cc1C(c1c(N)[nH]c(=S)[nH]c1=O)c1c(N)[nH]c(=S)[nH]c1=O,-5.0%,nt,-2.3%,31.6µM*,22.4µM*,1.9%
COc1cccc(C2=Nn3c(nnc3-c3ccccc3C)SC2)c1,nt,nt,nt,nt,63.1µM*,nt
O=C(Cn1ncc2c1-c1ccccc1OC2)N1CCN(Cc2ccc3c(c2)OCO3)CC1,-7.2%,-5.6%,12.7%,15.8µM*,3.3%,9.8%
COc1ccccc1CNC(=O)c1ccc(CN2CC(=O)N3CCCCC3C2=O)cc1 (stereo not drawn),nt,5.1%[46 µM],11.6%,-11.7%[59 µM],nt,nt
Cc1ccc(COc2ccc(-c3cc(C(F)(F)F)n4nc(C)cc4n3)cc2)cc1,nt,nt,-8.6%,-19.0%[59 µM],nt,nt
Cc1ccc(S(=O)(=O)/N=C(/c2ccc(F)cc2)N2CCCCC2)cc1,-3.0%,-9.8%,-1.0%,0.6%[59 µM],1.3%,25.1µM*
N/C(=N\OC(=O)COc1ccccc1)c1ccccn1,4.8%,-10.2%,-64.0%,11.2µM*,11.8%,3.6%
CCS(=O)(=O)CCSc1nc2ccccc2s1,-1.0%,-0.2%,-14.8%,?,13.4%,?
COc1cccc(CNC(=O)Cn2c(=O)c3cccn3c3ccccc32)c1,nt,nt,-0.6%,2.5%,-21.1%,nt
CCCC(=O)NC(=S)Nc1cccc(-c2nc3ncccc3o2)c1,4.0%,nt,-5.4%,22.4µM*,-5.3%,?
CC(C)OC(=O)/C(=C/c1ccco1)c1ccccc1,-3.8%,nt,-8.5%,nt,44.7µM*,nt
Cc1ccc(C)c(C(=O)CSc2n[nH]c(C(C)C)n2)c1,2.4%,?,-11.1%,?,-6.8%,-5.2%
Cc1cccc(Cn2c(=O)n(-c3ccc(CC(=O)NCc4ccco4)cc3)c(=O)c3sccc32)c1,1.7%,17.9%,23.7%,-6.7%,22.4µM*,?
Cc1ccc2c(c1)NC(=O)C(CC(=O)NC1CCCCC1C)O2 (stereo not drawn),-8.1%,-14.4%,-15.8%,44.7µM*,-4.0%,-4.1%
CC(=O)c1c(C)[nH]c(=S)c(C#N)c1-c1ccc(Cl)cc1,-18.0%,nt,-12.0%,4.47µM*,?,nt
CCOC(=O)c1cnc(-n2nc(C)cc2C)nc1NCCc1ccccc1,?,?,?,5.8%,50.1µM*,?
